Data reported in PMC7862700, “An all-to-all approach to the identification of sequence-specific readers for epigenetic DNA modifications on cytosine”.

How the values were obtained:
Experiment in all cases: DAPPL (digital affinity profiling via proximity ligation, sequencing); 10 mM Tris-HCl pH 7.5, 50 mM NaCl, 1 mM DTT, 4% glycerol, room temperature, 30 min; GST-TFs on glutathione beads, 16-mer random dsDNA library, 0.1% formaldehyde crosslink after washing; high values mean tight binding
Details in all cases: protein: recombinant; tags: N-terminal GST; dsDNA, one strand shown
FLI1 = biological target: T1, FLI1 (Homo sapiens, UniProt Q01543 1-452)
T1 sequence: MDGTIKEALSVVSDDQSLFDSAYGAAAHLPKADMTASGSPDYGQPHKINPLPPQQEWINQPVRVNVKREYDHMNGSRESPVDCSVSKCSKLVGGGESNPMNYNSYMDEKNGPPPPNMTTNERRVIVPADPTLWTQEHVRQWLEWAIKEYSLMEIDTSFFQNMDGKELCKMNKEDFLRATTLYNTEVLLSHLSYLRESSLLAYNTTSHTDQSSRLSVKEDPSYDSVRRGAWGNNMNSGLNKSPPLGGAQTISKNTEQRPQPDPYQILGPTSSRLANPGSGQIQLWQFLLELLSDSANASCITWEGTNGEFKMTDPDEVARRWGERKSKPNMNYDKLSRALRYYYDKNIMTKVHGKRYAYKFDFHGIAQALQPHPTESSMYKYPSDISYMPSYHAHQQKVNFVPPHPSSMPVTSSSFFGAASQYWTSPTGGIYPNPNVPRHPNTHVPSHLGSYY
Summary of the method: (§1)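 Binding signal is given per hexamer as its read frequency for a factor divided by its frequency in the tag-only sample. GST-fused human transcription factors were expressed in yeast, captured on glutathione beads, barcoded with DNA and pooled with that sample, then incubated with 200 nmole of a 16-mer random double-stranded DNA library in Tris/NaCl/DTT/glycerol buffer for 30 min at room temperature. The pools were then washed, crosslinked, proximity-ligated, amplified by PCR and sequenced on an Illumina NextSeq500.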

ELK1 = biological target: T2, ELK1 (Homo sapiens, UniProt P19419 1-428)
T2 sequence: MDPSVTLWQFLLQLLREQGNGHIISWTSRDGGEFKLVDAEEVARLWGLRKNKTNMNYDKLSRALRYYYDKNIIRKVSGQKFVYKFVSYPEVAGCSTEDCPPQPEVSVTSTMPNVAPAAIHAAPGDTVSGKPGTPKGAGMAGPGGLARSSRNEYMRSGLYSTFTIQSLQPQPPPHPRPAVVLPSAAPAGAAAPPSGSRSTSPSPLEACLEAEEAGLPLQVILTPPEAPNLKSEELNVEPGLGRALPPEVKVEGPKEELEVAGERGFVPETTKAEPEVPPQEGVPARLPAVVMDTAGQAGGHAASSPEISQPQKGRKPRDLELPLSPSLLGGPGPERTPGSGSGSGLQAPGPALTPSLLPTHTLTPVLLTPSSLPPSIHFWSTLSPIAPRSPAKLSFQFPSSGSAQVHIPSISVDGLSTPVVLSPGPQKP
Summary of the method: as §1

GABPA = biological target: T3, GABPA (Homo sapiens, UniProt Q06546 1-454)
T3 sequence: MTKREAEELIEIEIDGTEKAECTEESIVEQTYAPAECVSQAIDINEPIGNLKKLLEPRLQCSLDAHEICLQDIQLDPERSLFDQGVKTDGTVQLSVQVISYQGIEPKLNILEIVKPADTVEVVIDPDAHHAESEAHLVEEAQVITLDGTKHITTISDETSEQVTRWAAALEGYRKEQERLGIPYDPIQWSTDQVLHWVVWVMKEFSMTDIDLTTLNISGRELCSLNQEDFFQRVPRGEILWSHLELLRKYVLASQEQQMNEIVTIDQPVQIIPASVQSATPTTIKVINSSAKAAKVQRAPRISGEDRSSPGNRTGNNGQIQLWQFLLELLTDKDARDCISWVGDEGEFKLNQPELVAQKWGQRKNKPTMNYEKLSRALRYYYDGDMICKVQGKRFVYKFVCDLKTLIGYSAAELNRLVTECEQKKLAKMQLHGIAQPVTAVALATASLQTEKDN
Summary of the method: as §1

ERG = biological target: T4, ERG (Homo sapiens, UniProt P11308 1-479)
T4 sequence: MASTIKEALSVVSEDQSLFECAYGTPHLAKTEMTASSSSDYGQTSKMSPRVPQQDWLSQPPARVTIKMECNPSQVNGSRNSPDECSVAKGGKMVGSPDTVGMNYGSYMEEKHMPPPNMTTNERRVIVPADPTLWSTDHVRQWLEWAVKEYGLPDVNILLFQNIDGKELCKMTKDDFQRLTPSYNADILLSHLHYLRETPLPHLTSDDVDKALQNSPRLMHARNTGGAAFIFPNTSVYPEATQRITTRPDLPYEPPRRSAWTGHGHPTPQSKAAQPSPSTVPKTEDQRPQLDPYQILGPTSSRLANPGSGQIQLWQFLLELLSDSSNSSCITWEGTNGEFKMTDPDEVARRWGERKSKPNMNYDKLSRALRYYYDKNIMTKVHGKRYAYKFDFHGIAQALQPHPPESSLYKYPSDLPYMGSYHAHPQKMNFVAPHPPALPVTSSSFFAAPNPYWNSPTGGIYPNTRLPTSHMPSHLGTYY
Summary of the method: as §1

ELF1 = ELF1 (Homo sapiens, UniProt P32519 1-619)
Summary of the method: as §1

EHF = biological target: T5, EHF (Homo sapiens, UniProt Q9NZC4 1-300)
T5 sequence: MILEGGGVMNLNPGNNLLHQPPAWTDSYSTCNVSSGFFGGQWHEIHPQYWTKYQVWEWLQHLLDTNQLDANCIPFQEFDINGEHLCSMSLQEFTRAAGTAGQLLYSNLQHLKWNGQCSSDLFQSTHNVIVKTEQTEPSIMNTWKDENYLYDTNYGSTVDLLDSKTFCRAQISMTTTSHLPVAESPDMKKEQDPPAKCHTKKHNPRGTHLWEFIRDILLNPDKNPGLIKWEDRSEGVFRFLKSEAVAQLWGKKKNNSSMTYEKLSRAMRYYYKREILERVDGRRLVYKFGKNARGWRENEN
Summary of the method: as §1

SPI1 = SPI1 (Homo sapiens, UniProt P17947 1-270)
Summary of the method: as §1

SPIB = SPIB (Homo sapiens, UniProt Q01892 1-262)
Summary of the method: as §1

ELK3 = biological target: T6, ELK3 (Homo sapiens, UniProt P41970 1-407)
T6 sequence: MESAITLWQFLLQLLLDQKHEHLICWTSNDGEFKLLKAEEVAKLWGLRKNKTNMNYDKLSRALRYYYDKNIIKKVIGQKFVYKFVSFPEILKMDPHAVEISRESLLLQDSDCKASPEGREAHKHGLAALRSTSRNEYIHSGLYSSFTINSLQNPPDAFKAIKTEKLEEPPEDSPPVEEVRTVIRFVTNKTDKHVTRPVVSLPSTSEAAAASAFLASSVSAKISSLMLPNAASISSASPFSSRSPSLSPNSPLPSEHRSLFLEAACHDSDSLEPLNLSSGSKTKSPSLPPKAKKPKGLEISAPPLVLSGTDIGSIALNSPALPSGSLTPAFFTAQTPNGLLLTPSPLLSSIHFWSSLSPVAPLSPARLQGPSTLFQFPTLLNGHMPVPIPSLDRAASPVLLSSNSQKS
Summary of the method: as §1

FEV = biological target: T7, FEV (Homo sapiens, UniProt Q99581 1-238)
T7 sequence: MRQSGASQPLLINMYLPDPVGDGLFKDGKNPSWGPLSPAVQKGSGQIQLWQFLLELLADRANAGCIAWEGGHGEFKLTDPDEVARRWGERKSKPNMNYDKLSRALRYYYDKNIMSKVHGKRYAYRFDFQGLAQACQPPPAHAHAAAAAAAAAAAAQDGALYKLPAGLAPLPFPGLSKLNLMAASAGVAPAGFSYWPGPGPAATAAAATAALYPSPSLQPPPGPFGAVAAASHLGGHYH
Summary of the method: as §1

ETV5 = ETV5 (Homo sapiens, UniProt P41161 1-510)
Summary of the method: as §1

SPIC = biological target: T8, SPIC (Homo sapiens, UniProt Q8N5J4 1-248)
T8 sequence: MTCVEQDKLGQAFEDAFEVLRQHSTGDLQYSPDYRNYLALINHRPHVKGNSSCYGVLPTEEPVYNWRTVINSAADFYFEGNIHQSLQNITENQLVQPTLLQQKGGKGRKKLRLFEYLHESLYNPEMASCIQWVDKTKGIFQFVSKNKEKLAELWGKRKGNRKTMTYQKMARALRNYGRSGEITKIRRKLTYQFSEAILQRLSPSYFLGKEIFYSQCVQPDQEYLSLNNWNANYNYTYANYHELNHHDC
Summary of the method: as §1

ELF4 = ELF4 (Homo sapiens, UniProt Q99607 1-663)
Summary of the method: as §1

ELK4 = biological target: T9, ELK4 (Homo sapiens, UniProt P28324-2 1-405)
T9 sequence: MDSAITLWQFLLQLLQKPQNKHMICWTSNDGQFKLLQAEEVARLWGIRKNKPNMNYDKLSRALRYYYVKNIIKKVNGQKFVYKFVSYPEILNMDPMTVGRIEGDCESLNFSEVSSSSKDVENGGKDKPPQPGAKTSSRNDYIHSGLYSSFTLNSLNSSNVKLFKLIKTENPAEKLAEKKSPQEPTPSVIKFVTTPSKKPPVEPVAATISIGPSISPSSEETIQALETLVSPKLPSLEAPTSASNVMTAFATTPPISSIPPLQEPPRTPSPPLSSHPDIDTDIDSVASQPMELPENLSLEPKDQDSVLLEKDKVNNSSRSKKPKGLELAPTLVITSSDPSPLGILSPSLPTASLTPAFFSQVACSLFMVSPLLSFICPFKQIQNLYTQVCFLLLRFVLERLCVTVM
Summary of the method: as §1

ETV2 = biological target: T10, ETV2 (Homo sapiens, UniProt O00321 1-342)
T10 sequence: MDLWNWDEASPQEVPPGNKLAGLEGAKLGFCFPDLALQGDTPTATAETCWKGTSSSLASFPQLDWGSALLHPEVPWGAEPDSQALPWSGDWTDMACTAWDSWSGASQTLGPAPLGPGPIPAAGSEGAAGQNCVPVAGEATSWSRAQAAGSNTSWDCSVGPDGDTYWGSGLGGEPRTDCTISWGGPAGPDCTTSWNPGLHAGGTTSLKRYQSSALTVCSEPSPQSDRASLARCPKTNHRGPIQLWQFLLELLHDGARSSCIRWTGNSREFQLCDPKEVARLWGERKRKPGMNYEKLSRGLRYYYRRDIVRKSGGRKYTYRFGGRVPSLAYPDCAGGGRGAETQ
Summary of the method: as §1

ELF3 = biological target: T11, ELF3 (Homo sapiens, UniProt P78545 1-371)
T11 sequence: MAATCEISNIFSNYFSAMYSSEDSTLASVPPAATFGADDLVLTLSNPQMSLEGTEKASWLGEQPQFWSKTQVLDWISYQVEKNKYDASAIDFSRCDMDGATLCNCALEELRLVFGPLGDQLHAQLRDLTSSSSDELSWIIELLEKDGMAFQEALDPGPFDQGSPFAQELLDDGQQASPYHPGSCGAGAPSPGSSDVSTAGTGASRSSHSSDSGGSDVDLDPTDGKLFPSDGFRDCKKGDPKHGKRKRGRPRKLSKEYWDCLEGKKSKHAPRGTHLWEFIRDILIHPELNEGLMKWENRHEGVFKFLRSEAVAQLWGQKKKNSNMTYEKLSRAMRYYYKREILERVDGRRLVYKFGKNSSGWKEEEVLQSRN
Summary of the method: as §1

ETV1 = ETV1 (Homo sapiens, UniProt P50549 1-477)
Summary of the method: as §1

Sequence of ETV1 (P50549 whole entry): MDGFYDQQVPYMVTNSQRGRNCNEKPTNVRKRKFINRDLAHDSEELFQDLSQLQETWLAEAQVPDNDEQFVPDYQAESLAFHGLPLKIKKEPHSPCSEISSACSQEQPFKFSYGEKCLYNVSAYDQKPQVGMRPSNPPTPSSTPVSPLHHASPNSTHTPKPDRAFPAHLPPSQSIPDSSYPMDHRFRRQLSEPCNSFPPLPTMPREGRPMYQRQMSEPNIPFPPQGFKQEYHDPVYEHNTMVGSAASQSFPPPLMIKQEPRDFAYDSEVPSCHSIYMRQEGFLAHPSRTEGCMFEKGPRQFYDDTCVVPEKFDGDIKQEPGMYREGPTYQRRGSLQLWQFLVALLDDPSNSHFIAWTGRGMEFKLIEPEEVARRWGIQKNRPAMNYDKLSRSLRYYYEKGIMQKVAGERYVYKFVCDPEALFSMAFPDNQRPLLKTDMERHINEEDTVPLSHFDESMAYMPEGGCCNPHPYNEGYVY
Sequence of ELF1 (P32519 whole entry): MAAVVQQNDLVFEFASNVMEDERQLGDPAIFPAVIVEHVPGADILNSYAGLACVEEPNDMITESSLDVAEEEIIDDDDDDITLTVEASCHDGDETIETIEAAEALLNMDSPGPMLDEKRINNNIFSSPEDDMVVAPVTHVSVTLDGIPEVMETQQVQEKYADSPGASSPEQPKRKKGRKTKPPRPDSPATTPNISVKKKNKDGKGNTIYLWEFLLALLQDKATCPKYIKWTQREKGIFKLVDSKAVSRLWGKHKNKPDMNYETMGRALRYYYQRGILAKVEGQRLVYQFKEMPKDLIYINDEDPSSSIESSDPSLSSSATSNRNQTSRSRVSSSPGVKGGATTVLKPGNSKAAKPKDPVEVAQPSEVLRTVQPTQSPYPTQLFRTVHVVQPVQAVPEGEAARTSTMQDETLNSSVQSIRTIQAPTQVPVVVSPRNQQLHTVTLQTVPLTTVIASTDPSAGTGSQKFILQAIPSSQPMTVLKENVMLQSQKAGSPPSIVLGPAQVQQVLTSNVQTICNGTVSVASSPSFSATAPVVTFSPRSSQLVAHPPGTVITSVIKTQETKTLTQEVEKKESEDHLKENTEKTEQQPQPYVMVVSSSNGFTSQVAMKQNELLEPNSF
Sequence of ETV5 (P41161 whole entry): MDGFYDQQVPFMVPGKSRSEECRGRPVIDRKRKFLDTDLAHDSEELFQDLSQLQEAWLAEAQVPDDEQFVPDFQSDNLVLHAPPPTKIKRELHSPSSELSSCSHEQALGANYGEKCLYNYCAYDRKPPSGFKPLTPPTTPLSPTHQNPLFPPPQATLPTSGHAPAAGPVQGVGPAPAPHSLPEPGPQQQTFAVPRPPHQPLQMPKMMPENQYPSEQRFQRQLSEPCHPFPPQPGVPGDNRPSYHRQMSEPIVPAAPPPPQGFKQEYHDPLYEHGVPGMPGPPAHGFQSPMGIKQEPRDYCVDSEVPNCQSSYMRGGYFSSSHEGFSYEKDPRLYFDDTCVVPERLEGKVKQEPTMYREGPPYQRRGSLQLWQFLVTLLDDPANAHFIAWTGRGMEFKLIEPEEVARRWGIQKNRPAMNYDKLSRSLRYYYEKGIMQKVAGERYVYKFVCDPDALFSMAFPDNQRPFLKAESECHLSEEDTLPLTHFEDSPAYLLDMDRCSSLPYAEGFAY
Sequence of ELF4 (Q99607 whole entry): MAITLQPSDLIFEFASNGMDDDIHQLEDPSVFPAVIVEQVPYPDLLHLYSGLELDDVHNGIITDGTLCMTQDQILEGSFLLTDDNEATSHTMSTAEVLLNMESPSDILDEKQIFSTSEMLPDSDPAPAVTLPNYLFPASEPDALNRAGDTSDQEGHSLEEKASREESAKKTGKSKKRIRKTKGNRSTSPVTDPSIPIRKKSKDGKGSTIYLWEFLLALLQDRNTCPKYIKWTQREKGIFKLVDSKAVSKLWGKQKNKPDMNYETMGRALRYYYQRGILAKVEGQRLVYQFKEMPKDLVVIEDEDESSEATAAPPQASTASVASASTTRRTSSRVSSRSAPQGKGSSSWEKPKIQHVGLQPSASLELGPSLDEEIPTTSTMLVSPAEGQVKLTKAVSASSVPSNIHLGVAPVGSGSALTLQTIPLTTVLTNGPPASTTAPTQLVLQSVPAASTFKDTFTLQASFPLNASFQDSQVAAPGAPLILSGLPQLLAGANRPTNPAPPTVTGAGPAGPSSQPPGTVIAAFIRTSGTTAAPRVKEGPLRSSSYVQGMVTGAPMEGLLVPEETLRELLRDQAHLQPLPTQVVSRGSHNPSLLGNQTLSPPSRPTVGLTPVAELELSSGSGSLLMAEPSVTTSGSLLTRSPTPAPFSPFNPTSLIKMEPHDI
Sequence of SPIB (Q01892 whole entry): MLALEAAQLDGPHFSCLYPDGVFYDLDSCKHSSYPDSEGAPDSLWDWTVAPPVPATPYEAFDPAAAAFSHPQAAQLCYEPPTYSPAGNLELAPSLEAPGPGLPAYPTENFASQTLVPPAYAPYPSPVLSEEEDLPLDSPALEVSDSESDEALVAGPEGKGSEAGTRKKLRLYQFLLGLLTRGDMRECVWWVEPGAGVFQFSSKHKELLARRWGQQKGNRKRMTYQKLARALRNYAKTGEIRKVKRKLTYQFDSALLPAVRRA

Row | Sequence | binding signal (FLI1) | binding signal (ELK1) | binding signal (GABPA) | binding signal (ERG) | binding signal (ELF1) | binding signal (EHF) | binding signal (SPI1) | binding signal (SPIB) | binding signal (ELK3) | binding signal (FEV) | binding signal (ETV5) | binding signal (SPIC) | binding signal (ELF4) | binding signal (ELK4) | binding signal (ETV2) | binding signal (ELF3) | binding signal (ETV1)
1 | CAACCT | 1.2 fold enrichment (6-mer frequency, TF over GST control) | 1.16 fold enrichment (6-mer frequency, TF over GST control) | 1.23 fold enrichment (6-mer frequency, TF over GST control) | 1.13 fold enrichment (6-mer frequency, TF over GST control) | 1.2 fold enrichment (6-mer frequency, TF over GST control) | 1.21 fold enrichment (6-mer frequency, TF over GST control) | 1.14 fold enrichment (6-mer frequency, TF over GST control) | 1.17 fold enrichment (6-mer frequency, TF over GST control) | 1.08 fold enrichment (6-mer frequency, TF over GST control) | 1.21 fold enrichment (6-mer frequency, TF over GST control) | 1.18 fold enrichment (6-mer frequency, TF over GST control) | 1.13 fold enrichment (6-mer frequency, TF over GST control) | 1.11 fold enrichment (6-mer frequency, TF over GST control) | 1.15 fold enrichment (6-mer frequency, TF over GST control) | 1.28 fold enrichment (6-mer frequency, TF over GST control) | 1.12 fold enrichment (6-mer frequency, TF over GST control) | 1.2 fold enrichment (6-mer frequency, TF over GST control)
2 | ACAACA | 1.22 fold enrichment (6-mer frequency, TF over GST control) | 1.24 fold enrichment (6-mer frequency, TF over GST control) | 1.23 fold enrichment (6-mer frequency, TF over GST control) | 1.2 fold enrichment (6-mer frequency, TF over GST control) | 1.29 fold enrichment (6-mer frequency, TF over GST control) | 1.24 fold enrichment (6-mer frequency, TF over GST control) | 1.18 fold enrichment (6-mer frequency, TF over GST control) | 1.19 fold enrichment (6-mer frequency, TF over GST control) | 1.19 fold enrichment (6-mer frequency, TF over GST control) | 1.2 fold enrichment (6-mer frequency, TF over GST control) | 1.16 fold enrichment (6-mer frequency, TF over GST control) | 1.13 fold enrichment (6-mer frequency, TF over GST control) | 1.19 fold enrichment (6-mer frequency, TF over GST control) | 1.14 fold enrichment (6-mer frequency, TF over GST control) | 1.28 fold enrichment (6-mer frequency, TF over GST control) | 1.32 fold enrichment (6-mer frequency, TF over GST control) | 1.23 fold enrichment (6-mer frequency, TF over GST control)
3 | CATCAC | 1.1 fold enrichment (6-mer frequency, TF over GST control) | 1.1 fold enrichment (6-mer frequency, TF over GST control) | 1.18 fold enrichment (6-mer frequency, TF over GST control) | 1.15 fold enrichment (6-mer frequency, TF over GST control) | 1.19 fold enrichment (6-mer frequency, TF over GST control) | 1.13 fold enrichment (6-mer frequency, TF over GST control) | 1.11 fold enrichment (6-mer frequency, TF over GST control) | 1.11 fold enrichment (6-mer frequency, TF over GST control) | 1.05 fold enrichment (6-mer frequency, TF over GST control) | 1.16 fold enrichment (6-mer frequency, TF over GST control) | 1.13 fold enrichment (6-mer frequency, TF over GST control) | 1.26 fold enrichment (6-mer frequency, TF over GST control) | 1.12 fold enrichment (6-mer frequency, TF over GST control) | 1.29 fold enrichment (6-mer frequency, TF over GST control) | 1.11 fold enrichment (6-mer frequency, TF over GST control) | 1.14 fold enrichment (6-mer frequency, TF over GST control) | 1.1 fold enrichment (6-mer frequency, TF over GST control)
